{"source": "PubChem BioAssay (NCATS)", "note": "Several values for one entry are separate records, joined by “and”; a condition that tells them apart may be missing. Identical values can stand only once. Inconclusive results are not listed. Some structures have more than one record in an assay (separate samples or runs), and their calls can disagree. Activity calls are given as the source filed them. Calls follow the shape of the dose curve; as a rule, active = well fitted cell-killing curve with a large enough effect; inconclusive = small, poorly fitted or top-dose-only effect, or effect the other way; inactive = no such curve, though single readings can be large or run the other way.", "data": [{"assay": "Quantitative High-Throughput drug screen in 47 multiple myeloma cell lines against the NCATS MIPE library collection: KMS28PE_JCRB cell viability assay (AID 1918983); also: nearly all actives have a fitted effect of over 35% in size; also: potency is read from the fitted curve at half-maximal effect", "details": "KMS28PE multiple myeloma viability, CellTiter-Glo ATP, 48 h; series mostly up to 45.8 µM; viability, % of DMSO control: at the top concentration", "text": "PI: Beverly A. Mock Ph.D.\nLaboratory of Cancer Biology and Genetics,\nCenter for Cancer Research, National Cancer Institute,\nNational Institute of Health, Bethesda, Maryland\nDrug resistance and disease progression are common in multiple myeloma (MM) patients, underscoring the need for new therapeutic combinations. […] We hypothesized that effective combinations would reduce MYC expression and enhance p16 activity. […] These preclinical data identify potentially useful drug combinations for evaluation in drug-resistant MM and reveal potential mechanisms of combined drug sensitivity.\nDescribed herein is the primary MIPE qHTS used to cherrypick compounds. Validated compounds were then further tested for potential synergistic activiy.\n[1] Peat TJ, Gaikwad SM, Dubois W, Gyabaah-Kessie N, Zhang S, Gorjifard S, Phyo Z, Andres M, Hughitt VK, Simpson RM, Miller MA, Girvin AT, Taylor A, Williams D, D'Antonio N, Zhang Y, Rajagopalan A, Flietner E, Wilson K, Zhang X, Shinn P, Klumpp-Thomas C, McKnight C, Itkin Z, Chen L, Kazandijian D, Zhang J, Michalowski AM, Simmons JK, Keats J, Thomas CJ, Mock BA. Drug combinations identified by high-throughput screening promote cell cycle transition and upregulate Smad pathways in myeloma. Cancer Lett. 2023 Aug 1;568:216284. doi: 10.1016/j.canlet.2023.216284. Epub 2023 Jun 24. PMID: 37356470; PMCID: PMC10408729.\nSEQUENCE No. (e.g., 1, 2, 3, etc.); […] (e.g., Cells, Incubation, Reagent, etc.); VALUE and DESCRIPTION.\n1; Cells; 5 uL; white, solid bottom 1536-well Greiner assay plate.\n2; Compounds; 23 nL; Kalypsis pin tool (Wako USA) equipped with a 1536-well pin head to transfer to the assay plates.\n3; Incubation; 48 hours; 37C incubation.\n4; Reagent;5uL; CellTiter Glo (Promega).\n5; Detector; 425V; Luminescence; Viewlux PerkinElmer.\nNOTES (numbers refer to Sequence numbers above)\n1. The cell-based screening methods employed in this study were like those previously published. Briefly, the corresponding myeloma cell lines were screened in 1,536-well plates with 500 cells, 5-uL per well for inhibition of cell viability (assessed by measuring ATP levels with CellTiterGlo).\n2. NCATS MIPE 4.0 library of approved and investigational drugs were added using the Kalypsis pin tool. Wells treated with DMSO only for 100% viability and media only for 0% viability were used as controls.\n3. The assay plates were covered and incubated for 48 hours in a 37C, 5% CO2 incubator with controlled humidity.\n4. After 48 hours, CellTilter-GloTM luminescent substrate mix (Promega) reagent was added to the assay plate and plates we incubated for 5 min at room temperature.\n5. Signal was measured as median relative luminescence units on a ViewLux (PerkinElmer) multiplate reader.\n[1] Heske CM, Davis MI, Baumgart JT, Wilson K, Gormally MV, Chen L, Zhang X, Ceribelli M, Duveau DY, Guha R, Ferrer M, Arnaldez FI, Ji J, Tran HL, Zhang Y, Mendoza A, Helman LJ, Thomas CJ. Matrix Screen Identifies Synergistic Combination of PARP Inhibitors and Nicotinamide Phosphoribosyltransferase (NAMPT) Inhibitors in Ewing Sarcoma. Clin Cancer Res. 2017 Dec 1;23(23):7301-7311. doi: 10.1158/1078-0432.CCR-17-1121. Epub 2017 Sep 12. PMID: 28899971; PMCID: PMC6636827.", "values": [{"compound": "Oc1ccc(C2CNCCc3c2cc(O)c(O)c3Cl)cc1", "note": "(stereo not given)", "viability, % of DMSO control": "106% (inactive)"}, {"compound": "COc1cc2nccc(Oc3ccc(NC(=O)NC4CC4)c(Cl)c3)c2cc1C(N)=O", "Potency": "13.2 µM (active)"}, {"compound": "CCc1cc(Nc2nccc(-c3c(-c4ccc(OC)c(C(=O)Nc5c(F)cccc5F)c4)nc4ccccn34)n2)c(OC)cc1N1CCC(N2CCN(S(C)(=O)=O)CC2)CC1", "Potency": "26.4 µM (active)"}, {"compound": "O=C1CCc2cc(OCCCCc3nnnn3C3CCCCC3)ccc2N1", "viability, % of DMSO control": "113% (inactive)"}, {"compound": "CC(C=CC1=C(C)CCCC1(C)C)=CC=CC(C)=CC(=O)O", "Potency": "inactive and 9.35 µM (active)"}, {"compound": "CC(C)(C)OC(=O)CN(Cc1ccc(Cl)cc1)Cc1ccc([N+](=O)[O-])s1", "Potency": "20.9 µM (active)"}, {"compound": "CCCn1c(=O)c2[nH]c(C34CC5CC3C[C@@H](C5)C4)nc2n(CCC)c1=O", "Potency": "20.9 µM (active)"}, {"compound": "N#Cc1ccc(C(c2ccc(C#N)cc2)n2cncn2)cc1", "Potency": "6.62 µM (active)"}, {"compound": "COc1cc(F)c(F)c(Nc2ccc(I)cc2F)c1NS(=O)(=O)C1(C[C@H](O)CO)CC1", "Potency": "5.26 µM (active)"}, {"compound": "O=C(O)[C@@H](c1ccc(OCc2ccc3ccccc3n2)cc1)C1CCCC1", "viability, % of DMSO control": "101% (inactive)"}, {"compound": "O=C(C1CC1)N1CC[C@@H](Cn2c(-c3ccc(-c4ccc5occc5c4)cc3)nc3cnccc32)C1", "viability, % of DMSO control": "111% (inactive)"}, {"compound": "O=C1CCCC2=C1C(c1[nH]ncc1Cl)N=C(Nc1nc3ccccc3o1)N2", "note": "(stereo not given)", "viability, % of DMSO control": "120% (inactive)"}, {"compound": "CS(=O)(=O)Oc1ccc2c(NC(N)=O)c(C(=O)c3ccc(Cl)cc3Cl)oc2c1", "viability, % of DMSO control": "133% (inactive)"}, {"compound": "NC(=O)c1ccc(I)c([N+](=O)[O-])c1", "viability, % of DMSO control": "135% (inactive)"}, {"compound": "Cn1c(=O)c(F)c(Nc2ccc(I)cc2F)c2c(=O)n(C[C@@H](O)CO)cnc21", "viability, % of DMSO control": "152% (inactive)"}, {"compound": "NNCCc1ccccc1", "Potency": "9.35 µM (active)"}, {"compound": "CCN(CC)CCCC(C)Nc1ccnc2cc(Cl)ccc12", "note": "(stereo not given)", "viability, % of DMSO control": "106% (inactive)"}, {"compound": "CN[C@@H](C)C(=O)N[C@H]1CCCC[C@H]2CC[C@@H](C(=O)N[C@@H](c3ccccc3)c3cn(CCCCc4ccc(CCCCn5cc([C@@H](NC(=O)[C@@H]6CC[C@@H]7CCCC[C@H](NC(=O)[C@H](C)NC)C(=O)N76)c6ccccc6)nn5)cc4)nn3)N2C1=O", "viability, % of DMSO control": "164% (inactive)"}, {"compound": "Cc1c(C)c2c(c(C)c1O)CCC(C)(COc1ccc(CC3SC(=O)NC3=O)cc1)O2", "note": "(stereo not given)", "viability, % of DMSO control": "145% (inactive)"}, {"compound": "Cc1cccc(-c2nn(C(=S)Nc3ccccc3)cc2-c2ccnc3ccccc23)n1", "Potency": "18.7 µM (active)"}, {"compound": "COc1ccc(-c2ccc3c(N4CCOC[C@H]4C)nc(N4CCOC[C@H]4C)nc3n2)cc1CO", "Potency": "0.0235 µM (active)"}, {"compound": "O=c1[nH]cnc2[nH]ncc12", "viability, % of DMSO control": "107% (inactive)"}, {"compound": "CCN(CC)CCCC(C)Nc1nc(C)cc(Nc2ccc3nc(C)cc(N)c3c2)n1", "note": "(stereo not given)", "viability, % of DMSO control": "141% (inactive)"}, {"compound": "C1COC(NC(C2CC2)C2CC2)=N1", "viability, % of DMSO control": "115% (inactive)"}, {"compound": "Cc1ccc(NC(=O)c2cccc(C(C)(C)C#N)c2)cc1Nc1ccc2ncn(C)c(=O)c2c1", "Potency": "11.8 µM (active)"}, {"compound": "CCCc1nc2c(C)cc(-c3nc4ccccc4n3C)cc2n1Cc1ccc(-c2ccccc2C(=O)O)cc1", "viability, % of DMSO control": "155% (inactive)"}, {"compound": "Cc1cnc(NC(=O)C2=C(O)c3ccccc3S(=O)(=O)N2C)s1", "viability, % of DMSO control": "112% (inactive)"}, {"compound": "NC[C@H](O)c1ccc(O)c(O)c1", "Potency": "18.7 µM (active)"}, {"compound": "CCOc1ccc(Cc2cc([C@@H]3O[C@H](CO)[C@@H](O)[C@H](O)[C@@H]3O)ccc2Cl)cc1", "viability, % of DMSO control": "131% (inactive)"}, {"compound": "Cc1cc(-c2ccc(CC(=O)Nc3ccc(-c4cccnc4)cc3)cc2)ccn1", "Potency": "13.2 µM (active)"}, {"compound": "Cc1[nH]c(=O)c(C#N)cc1-c1ccc2nccn2c1", "viability, % of DMSO control": "111% (inactive)"}, {"compound": "CCOC(=O)C1=C[C@]2(CC)CCCN3CCc4c(n1c1ccccc41)[C@@H]32", "Potency": "20.9 µM (active)"}, {"compound": "COc1ccc(-c2oc3cc(OC)ccc3c2C(=O)c2ccc(C#N)cc2)cc1", "viability, % of DMSO control": "111% (inactive)"}, {"compound": "Cc1c(CN2CCN(C(=O)C(C)C)CC2)sc2c(N3CCOCC3)nc(-c3cnc(N)nc3)nc12", "Potency": "0.0662 µM (active)"}, {"compound": "c1ccc(-c2nn3c(c2-c2ccnc4cc(OCCN5CCOCC5)ccc24)CCC3)nc1", "Potency": "23.5 µM (active)"}, {"compound": "COc1ccccc1[C@H](c1cccc2ccccc12)[C@@](C)(C#N)C(=O)N1CCC(c2cccc(C(F)(F)F)c2)CC1", "Potency": "4.18 µM (active)"}, {"compound": "COc1ccc(-c2c(-c3ccc(O)cc3O)n[nH]c2C)cc1", "viability, % of DMSO control": "128% [at 92.2 µM] (inactive)"}, {"compound": "C[C@]12CC[C@H](O)CC1=CC[C@@H]1[C@H]2CC[C@]2(C)C(c3cccnc3)=CC[C@H]12", "viability, % of DMSO control": "105% [at 23.2 µM] (inactive)"}, {"compound": "O=C(O)CCc1ccc(NCc2cccc(Oc3ccccc3)c2)cc1", "viability, % of DMSO control": "118% (inactive)"}, {"compound": "CC(=O)Oc1ccccc1C(=O)O", "viability, % of DMSO control": "149% (inactive)"}]}]}
